From PubChem BioAssay
This is a sample that favours compounds with a hit; in the whole collection about 12% have one here.
G9a inh: blocks human histone lysine methyltransferase G9a; Potency, µM (top dose mostly 102 µM), inactives show top-dose activity, negative = inhibition, most hits filed as inhibitors; G9a H3K9 monomethylation, AlphaScreen, 2 h; hit rate 8.8% among 350,000; AID 504332; note: % is set by controls: 0 for no effect and ±100 for the full control effect; nearly all actives have a fitted effect of over 75% in size
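G9a (20 nM) was preincubated 15 min with compound, then reacted 2 h at room temperature with 500 nM biotin-H3K9 peptide and 20 µM SAM. Monomethyl-H3K9 detected by AlphaScreen using anti-H3K9me1 antibody.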
BAZ2B block: blocks human BAZ2B; Q9UIF8; AlphaScreen BAZ2B-H3K14Ac peptide displacement; Potency, µM (doses to about 114 µM), without a hit: at the top dose activity change, negative = inhibition, most hits filed as inhibitors; hit rate 4.4% among 360,000; note: % is set by controls: 0 for no effect and ±100 for the full control effect; nearly all actives have a fitted effect of over 60% in size
Target sequence (Q9UIF8 whole entry, looked up): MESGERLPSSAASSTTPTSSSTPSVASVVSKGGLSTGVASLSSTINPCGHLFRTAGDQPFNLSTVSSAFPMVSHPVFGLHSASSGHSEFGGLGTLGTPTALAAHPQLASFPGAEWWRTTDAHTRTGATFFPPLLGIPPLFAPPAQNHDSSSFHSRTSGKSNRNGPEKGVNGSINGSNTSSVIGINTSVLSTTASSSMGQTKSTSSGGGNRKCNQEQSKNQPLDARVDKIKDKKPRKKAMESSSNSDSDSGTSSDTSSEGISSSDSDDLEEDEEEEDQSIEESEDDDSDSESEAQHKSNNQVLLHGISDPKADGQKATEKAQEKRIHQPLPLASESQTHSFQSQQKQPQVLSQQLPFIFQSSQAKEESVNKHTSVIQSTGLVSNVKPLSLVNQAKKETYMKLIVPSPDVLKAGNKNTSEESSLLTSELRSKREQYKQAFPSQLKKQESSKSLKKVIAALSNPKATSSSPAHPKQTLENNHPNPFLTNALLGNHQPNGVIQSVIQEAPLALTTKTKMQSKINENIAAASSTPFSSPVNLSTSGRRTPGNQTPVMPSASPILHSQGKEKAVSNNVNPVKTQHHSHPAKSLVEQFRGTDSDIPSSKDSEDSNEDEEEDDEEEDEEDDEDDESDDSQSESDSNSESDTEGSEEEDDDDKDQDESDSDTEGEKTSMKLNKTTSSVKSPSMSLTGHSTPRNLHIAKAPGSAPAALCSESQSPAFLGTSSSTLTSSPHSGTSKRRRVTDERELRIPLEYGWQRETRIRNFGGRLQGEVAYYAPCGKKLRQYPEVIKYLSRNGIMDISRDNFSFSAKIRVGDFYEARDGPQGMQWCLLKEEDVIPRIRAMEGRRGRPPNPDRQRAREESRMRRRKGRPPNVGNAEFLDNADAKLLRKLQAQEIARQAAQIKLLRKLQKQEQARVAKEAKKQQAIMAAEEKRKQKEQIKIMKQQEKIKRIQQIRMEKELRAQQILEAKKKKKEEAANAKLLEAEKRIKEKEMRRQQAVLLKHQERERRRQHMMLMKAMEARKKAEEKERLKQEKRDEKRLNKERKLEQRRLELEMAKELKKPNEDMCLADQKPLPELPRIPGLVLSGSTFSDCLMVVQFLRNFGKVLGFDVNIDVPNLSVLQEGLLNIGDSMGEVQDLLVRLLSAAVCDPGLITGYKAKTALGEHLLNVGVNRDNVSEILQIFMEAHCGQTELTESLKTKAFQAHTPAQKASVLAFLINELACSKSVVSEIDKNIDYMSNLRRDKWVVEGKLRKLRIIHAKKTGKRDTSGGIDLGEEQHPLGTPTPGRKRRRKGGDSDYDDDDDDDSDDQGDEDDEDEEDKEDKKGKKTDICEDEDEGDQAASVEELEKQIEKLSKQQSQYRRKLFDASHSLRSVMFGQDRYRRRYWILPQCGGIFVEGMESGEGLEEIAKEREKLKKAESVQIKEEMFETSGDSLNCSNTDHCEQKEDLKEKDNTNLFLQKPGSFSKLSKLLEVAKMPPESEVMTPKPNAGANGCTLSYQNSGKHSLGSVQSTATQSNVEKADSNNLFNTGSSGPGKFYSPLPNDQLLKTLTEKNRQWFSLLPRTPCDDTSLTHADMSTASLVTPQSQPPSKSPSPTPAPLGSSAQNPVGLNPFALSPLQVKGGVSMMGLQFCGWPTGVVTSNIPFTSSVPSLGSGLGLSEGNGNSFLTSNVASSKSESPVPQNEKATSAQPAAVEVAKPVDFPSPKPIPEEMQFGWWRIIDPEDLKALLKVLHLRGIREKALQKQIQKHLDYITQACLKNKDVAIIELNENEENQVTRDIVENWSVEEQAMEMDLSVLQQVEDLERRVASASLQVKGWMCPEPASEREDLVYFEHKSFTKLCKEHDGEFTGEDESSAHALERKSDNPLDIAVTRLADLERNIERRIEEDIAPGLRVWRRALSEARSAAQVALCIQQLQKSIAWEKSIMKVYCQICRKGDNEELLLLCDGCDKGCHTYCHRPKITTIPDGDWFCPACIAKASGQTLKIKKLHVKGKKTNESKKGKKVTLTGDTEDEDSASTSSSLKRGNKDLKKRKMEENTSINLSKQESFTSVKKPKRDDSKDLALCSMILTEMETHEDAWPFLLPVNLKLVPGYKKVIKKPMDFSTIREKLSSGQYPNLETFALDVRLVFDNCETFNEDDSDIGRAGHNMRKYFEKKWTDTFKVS
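Complex of BAZ2B and biotin-H3K14Ac (50 nM apiece) forms over 30 min at RT, then faces library compounds up to 110 uM for another 30 min; AlphaScreen beads added, 20 min dark incubation, luminescence read.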
PLK1 PBD block: blocks phosphopeptide binding to human PLK1 polo-box domain; Plk1 PBD binding of FITC phosphopeptide, fluorescence polarization; AID 720504; P53350; Potency, µM, for inactives: max response, negative = inhibition, most hits filed as inhibitors; hit rate 2.8% among 360,000; note: series mostly up to about 57 µM; % is set by controls: 0 for no effect and ±100 for the full control effect; nearly all actives have a fitted effect of over 65% in size
Sfp PPTase inh: Sfp phosphopantetheinyl transferase inhibition | Q9F4F7 | Biochemical Sfp PPTase activity, qHTS | Potency, µM, for the others: largest response in the series, negative = inhibition, hits mostly inhibitors | hit rate 3.5% among 310,000 | AID 1490;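 note: the enzyme is Sfp with the accession as filed and its product quenches rhodamine fluorescence; 0% = enzyme reaction without inhibitor and -100% = no enzyme wells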
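Compounds were incubated with enzyme (final 15 nM) for 15 min at room temperature before substrate addition started the reaction. Fluorescence at 525 nm excitation, 598 nm emission was recorded immediately and after 30 minutes.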
JMJD2A Tudor: inhibitors of human JMJD2A Tudor domain; AlphaScreen JMJD2A-Tudor / H3K4me3 peptide binding; Potency, µM (series often up to 114 µM), for the others: at the highest dose activity change, negative = inhibition, usual class: inhibitors; hit rate 4.4% among 390,000; note: % is set by controls: 0 for no effect and ±100 for the full control effect; nearly all actives have a fitted effect of over 50% in size
HP1b binding inh: HP1-beta chromodomain-methylated histone interaction inhibition; AlphaScreen HP1-beta / biotin-H3K9me3 peptide binding; Potency, µM (top dose mostly 114 µM), for the others: at the top dose activity change, negative = inhibition, hits mostly inhibitors; hit rate 0.56% among 390,000; AID 540317; note: nearly all actives have a fitted effect of over 70% in size
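Compound inhibition of the preformed complex between 50 nM HP1-beta and 50 nM biotinylated H3K9me3 peptide was read by AlphaScreen. Buffer was PBS pH 7.4 with 0.01% Tween-20. Incubations ran 30 min at room temperature, with 10 ug/mL donor/acceptor beads.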
Active calls of the source: *; [ ] = dose if it differs, or a comment. Calls come from the whole dose curve; as a rule, active = well fitted curve in the direction sought with a large enough effect; inconclusive = small, poorly fitted or top-dose-only effect, or another doubt; inactive = no such curve, though single readings can be large; an effect the other way counts as inactive or inconclusive. Potency is the fitted concentration of half-maximal effect.

What do the screens show for `O=C(CC1C(=O)NCCN1Cc1ccc(F)cc1)NC1CCCCCCC1` (centres undefined)?
G9a inh: 50µM*; BAZ2B block: -23%; PLK1 PBD block: -11%; Sfp PPTase inh: -6%; JMJD2A Tudor: 9%; HP1b binding inh: 35%

What do the screens show for `COc1ccc(/C=C/C(=O)Nc2ccc(-n3nncc3-c3ccccc3)cc2)cc1OC`?
G9a inh: 45µM*; BAZ2B block: 2%; PLK1 PBD block: -19%; Sfp PPTase inh: -3%; JMJD2A Tudor: -18%; HP1b binding inh: -14%

Results for CN(C)CCCN(C(=O)c1ccc(S(=O)(=O)N2CCCC2)cc1)c1nc2ccc(Br)cc2s1 ?
G9a inh: 50µM*; BAZ2B block: inconclusive; PLK1 PBD block: 1%; Sfp PPTase inh: -13%; JMJD2A Tudor: inconclusive; HP1b binding inh: 14%

What do the screens show for `CCN(C(=O)CSc1nc(-c2ccc(C(C)C)cc2)no1)c1ccccc1`?
G9a inh: 49%[59 µM]; BAZ2B block: 47%; JMJD2A Tudor: 39%; HP1b binding inh: 56%

How did Cc1ccc(C(c2cc(Cl)c3cccnc3c2O)N2CCN(C)CC2)cc1 (centres undefined) do in these assays?
G9a inh: 3.5µM*; BAZ2B block: 22µM*; PLK1 PBD block: 1.5µM*; Sfp PPTase inh: 35µM*; JMJD2A Tudor: 45µM*; HP1b binding inh: inconclusive

How did CCCCC(=O)NNC(=S)NC(=O)CCC do in these assays?
G9a inh: 10µM*; BAZ2B block: 26%; PLK1 PBD block: -8%; Sfp PPTase inh: 79µM*; JMJD2A Tudor: 50µM*; HP1b binding inh: 21%

What do the screens show for `Cc1cc(C)c(C)c(S(=O)(=O)ON2C(=O)c3ccccc3C2=O)c1C`?
G9a inh: 7.9µM*; BAZ2B block: -39%; PLK1 PBD block: 6.7µM*; Sfp PPTase inh: 22µM*; JMJD2A Tudor: 89µM*; HP1b binding inh: -32%

How did CN(C)c1ccc(CNC(=O)c2ccc3c(c2)N(C)C(=O)C2CCCCN32)cc1 (centres undefined) do in these assays?
G9a inh: 18µM*; BAZ2B block: 45µM*; JMJD2A Tudor: 45µM*; HP1b binding inh: -2%[57 µM]

Results for Clc1ccc(Nc2nc(-c3ccncc3)cs2)cc1 ?
PLK1 PBD block: -3%; JMJD2A Tudor: -29%; HP1b binding inh: -7%

What do the screens show for `N#Cc1ccccc1OC1=NS(=O)(=O)c2ccccc21`?
JMJD2A Tudor: -18%

What do the screens show for `N#Cc1nc(NCCCO)nc(Nc2ccccc2)n1`?
JMJD2A Tudor: -24%

How did CN1CCN(CCCNC(=O)c2ccc(/C=C3\Oc4ccccc4N(Cc4ccccc4F)C3=O)cc2)CC1 do in these assays?
G9a inh: inconclusive; BAZ2B block: -31%; PLK1 PBD block: -13%; Sfp PPTase inh: 56µM*; JMJD2A Tudor: -34%; HP1b binding inh: 17%[57 µM]

How did COCCN1CN=C(Nc2nc3ccccc3o2)NC1 do in these assays?
G9a inh: 71µM*; BAZ2B block: 6%; PLK1 PBD block: 2%; Sfp PPTase inh: 5%; JMJD2A Tudor: inconclusive; HP1b binding inh: 39%

How did Cc1ccc(-c2cc(C(F)(F)F)n3ncc(C(=O)O)c3n2)cc1 do in these assays?
G9a inh: inconclusive; BAZ2B block: -3%; PLK1 PBD block: 30µM*; Sfp PPTase inh: 7%; JMJD2A Tudor: -11%[11.4 µM]; HP1b binding inh: 14%

How did CCOC(=O)c1c(C)[nH]c(-c2csc(C)n2)c1C do in these assays?
G9a inh: inconclusive; BAZ2B block: inconclusive; PLK1 PBD block: -19%; Sfp PPTase inh: -3%; JMJD2A Tudor: inconclusive; HP1b binding inh: inconclusive

What do the screens show for `CCCCn1nnc(NC(=O)c2ccc(-c3ccccc3[N+](=O)[O-])o2)n1`?
G9a inh: inconclusive; BAZ2B block: -24%; PLK1 PBD block: -3%; Sfp PPTase inh: 14%; JMJD2A Tudor: -20%; HP1b binding inh: 11%

How did Cc1ccc(NC(=O)c2ccc3c(O)c(S(=O)(=O)c4ccccc4)c(=O)[nH]c3c2)cc1Cl do in these assays?
G9a inh: -48%[59 µM]; BAZ2B block: inconclusive; JMJD2A Tudor: -17%; HP1b binding inh: 15%

What do the screens show for `S=c1[nH]nc(-c2ccc3ccccc3n2)o1`?
G9a inh: 8.9µM*; BAZ2B block: 6%; PLK1 PBD block: -12%; Sfp PPTase inh: 1%; JMJD2A Tudor: -33%; HP1b binding inh: 69%

Results for C#CCOCCOCCOCCNc1nc(N2CCN(C(=O)[C@H]([C@@H](C)CC)n3cc(CCCCN)nn3)CC2)nc(N2CCN(C(=O)[C@H](C)n3cc(CCC(=O)O)nn3)CC2)n1 ?
G9a inh: 79µM*; BAZ2B block: inconclusive; PLK1 PBD block: -2%; Sfp PPTase inh: inconclusive; JMJD2A Tudor: -20%; HP1b binding inh: 7%

Results for CCOc1ccc(NC(=O)CC(NCc2ccccn2)C(=O)O)cc1 (centres undefined) ?
G9a inh: inconclusive; BAZ2B block: 1.4µM*; PLK1 PBD block: -5%; Sfp PPTase inh: 18%; JMJD2A Tudor: 11µM*; HP1b binding inh: 42%

Results for CC(C)(C)OC(=O)NCCCCCNC(=O)c1[nH]cnc1C(=O)Nc1ccon1 ?
G9a inh: 8%[0.501 µM]; BAZ2B block: 56µM*; PLK1 PBD block: 4%; JMJD2A Tudor: -9%; HP1b binding inh: 48%

Results for CC(=O)N/N=C(\C)CC(=O)Nc1ccc2c(c1)OCCO2 ?
G9a inh: 45µM*; BAZ2B block: -38%; PLK1 PBD block: -12%; Sfp PPTase inh: 1%; JMJD2A Tudor: -15%; HP1b binding inh: 13%

What do the screens show for `CN(C(=O)CSc1cn(CC(=O)N2CCCCC2)c2ccccc12)c1ccccc1`?
G9a inh: -5%[59 µM]; BAZ2B block: -16%; JMJD2A Tudor: -1%; HP1b binding inh: 26%

Results for Cc1nc(N[C@@H](Cc2c[nH]c3ccccc23)C(=O)O)c2oc3ccccc3c2n1 ?
G9a inh: 5.6µM*; BAZ2B block: 56µM*; PLK1 PBD block: -15%; Sfp PPTase inh: 12%; JMJD2A Tudor: -23%; HP1b binding inh: 27%

What do the screens show for `CC(=O)Nc1ccc(S(=O)(=O)N(C)CC(=O)Nc2cccc(S(=O)(=O)N3CCCC3)c2)cc1`?
G9a inh: 11%[0.501 µM]; BAZ2B block: -4%; PLK1 PBD block: 2%; JMJD2A Tudor: -14%; HP1b binding inh: 17%

Results for O=C(/C=C/c1ccccc1)CC(=O)c1ccccc1O ?
G9a inh: 16µM*; BAZ2B block: inconclusive; PLK1 PBD block: -5%; Sfp PPTase inh: inconclusive; JMJD2A Tudor: 25µM*; HP1b binding inh: -24%
